# Results reported in PubChem BioAssay (Tox21).
# Inconclusive results are not listed. A number with no mark means an inactive call. Calls come from the whole dose curve.
# Biological target: Vitamin D3 receptor (Homo sapiens) (UniProt P11473)
# Assay: qHTS assay to identify small molecule agonists of the vitamin D receptor (VDR) signaling pathway (AID 743222)
# Conditions: HEK293T VDR-UAS-bla, beta-lactamase FRET ratio, 16 h; series mostly up to 63.5 µM; activation: at the top concentration
# Text: National Center for Advancing Translational Sciences [NCATS]
# NIH Chemical Genomics Center [NCGC]
# U.S. Environmental Protection Agency [EPA]
# National Institutes of Environmental Health Sciences [NIEHS]
# National Toxicology Program [NTP]
# U.S. Food and Drug Administration [FDA]
# The vitamin D receptor (VDR), a member of nuclear hormone receptor superfamily, plays a critical role in calcium homeostasis and bone metabolism. It is also involved in cell differentiation and growth, and thrombogenicity.
# Tox21 Assay Protocol Summary:
# VDR-bla cells were dispensed at 2,000 cells/6 uL/well into black wall/clear-bottom 1536-well plates using a Multidrop Combi (Thermo Fisher Scientific, Waltham, MA) dispenser. After the assay plates were incubated at a 37C and 5% CO2 for 4 h, 23 nL of compounds dissolved in DMSO, positive controls or DMSO only was transferred to the assay plate by a Pintool station (Kalypsys, San Diego, CA). The plates were incubated at 37C and 5% CO2 for 16 h. After 1 uL of LiveBLAzerTM B/G FRET substrate was added using a Bioraptr Flying Reagent Dispenser (FRD) workstation (Beckman Coulter, Indianapolis, IN, USA), the plates were incubated at room temperature for 2 h, and fluorescence intensity was measured by an Envision plate reader (PerkinElmer, Shelton, CT).
# % is set by controls: 0 for no effect and ±100 for the full control effect.
# Sequence of Vitamin D3 receptor (Homo sapiens) (P11473 whole entry, looked up): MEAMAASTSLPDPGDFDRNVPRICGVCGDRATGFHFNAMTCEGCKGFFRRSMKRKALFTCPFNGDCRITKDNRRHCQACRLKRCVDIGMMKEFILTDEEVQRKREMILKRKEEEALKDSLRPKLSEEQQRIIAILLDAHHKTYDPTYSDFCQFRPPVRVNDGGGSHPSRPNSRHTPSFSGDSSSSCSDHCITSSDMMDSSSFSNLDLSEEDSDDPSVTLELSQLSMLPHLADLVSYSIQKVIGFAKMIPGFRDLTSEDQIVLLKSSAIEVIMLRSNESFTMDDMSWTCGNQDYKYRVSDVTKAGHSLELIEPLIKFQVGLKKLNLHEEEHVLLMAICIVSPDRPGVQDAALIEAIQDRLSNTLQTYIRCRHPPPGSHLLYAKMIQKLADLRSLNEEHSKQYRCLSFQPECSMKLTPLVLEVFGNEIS
row,Compound,activation
1,CCNc1nc(NC(C)C)nc(OC)n1,7.33%
2,CCOP(=S)(OCC)Oc1cc(-c2ccccc2)on1,-7.56%
3,COc1cccc(C(=O)NN(C(=O)c2cc(C)cc(C)c2)C(C)(C)C)c1C,-5.43%
4,CCCCC(=O)Cl,0.0575% [at 81.1 µM]
5,CCOC(=O)C1(c2ccccc2)CCN(CCc2ccc(N)cc2)CC1,-18.1%
6,CN1CCC(N(Cc2ccccc2)c2ccccc2)CC1,-18.3%
7,CCS(=O)(=O)CCSP(=O)(OC)OC,-1.07%
8,Cc1cccc(C#N)c1,-2.01%
9,CC(C1CC1)C(O)(Cn1cncn1)c1ccc(Cl)cc1 (stereo not given),5.35%
10,CNC(=O)O/N=C(\C)SC,2.8%
11,ClCC(Cl)Cl,6.15% [at 81.1 µM]
12,NC(=S)C(N)=S,2.25%
13,CCS(=O)(=O)C(C)(C)S(=O)(=O)CC,0.889%
14,CCOP(=S)(OCC)SCSc1ccc(Cl)cc1,-0.121%
15,C#C[C@]1(O)C=C[C@H]2[C@@H]3CCC4=CC(=O)CC[C@@H]4[C@H]3CC[C@@]21CC,-8.35%
16,CC(Oc1ccc(Oc2ncc(C(F)(F)F)cc2Cl)cc1)C(=O)O (stereo not given),-7.5%
17,COP(=S)(OC)Oc1ccc(S(N)(=O)=O)cc1,-3.38%
18,Cc1ncsc1CCCl,-0.422%
19,c1ccc(N2CCNCC2)cc1,4.25%
20,CCCSC(=O)Cl,-2.01% [at 81.1 µM]

row,Compound,activation
1,CCCSP(=S)(OCC)Oc1ccc(Cl)cc1Cl (stereo not given),-0.289%
2,CCOC(=O)N(C)C(=O)CSP(=S)(OCC)OCC,-5.99%
3,O=C1c2ccccc2C(=O)c2ccccc21,3.77% [at 29.5 µM]
4,C[C@]12CC[C@H]3[C@@H](CC=C4C[C@@H](O)CC[C@@]43C)[C@@H]1CC[C@@H]2O,2.21%
5,CCOP(=S)(Oc1cnc(C(C)(C)C)nc1)OC(C)C (stereo not given),-10.6%
6,CNC(=O)Oc1ccccc1C1OCCO1,-3.37%
7,Cc1ccccc1CO[C@@H]1C[C@@]2(C(C)C)CC[C@]1(C)O2,-7%
8,COP(=S)(OC)Oc1c(Cl)cc(C)cc1Cl,3.5%
9,COc1ccc2c(c1OC)CN1CCc3cc4c(cc3C1C2)OCO4 (stereo not given),3.96%
10,CC(C)(C)NCC(O)c1cc(Cl)c(N)c(Cl)c1 (stereo not given),-1.96%
11,Cc1nc(N)nc(N)n1,1.55% [at 81.1 µM]
12,CSc1nc(N=[N+]=[N-])nc(NC(C)C)n1,-1.29%
13,OCCSCSCCO,6.53%
14,[O]=[Cd],-10.8%
15,C[N+](C)=CCl,-1.13%
16,CCCCc1c(C)nc(NCC)[nH]c1=O,1.03%
17,CCCCCCBr,-0.859% [at 81.1 µM]
18,CN1C(=S)CN=C(c2ccccc2)c2cc(Cl)ccc21,2.48%
19,CCOP(=O)(OCC)OP(=O)(OCC)OCC,3.15%
20,CN/C(=N\[N+](=O)[O-])NCC1CCOC1 (stereo not given),4.96%
